# Results reported in PubChem BioAssay (NCI).
# Compounds without any hit were thinned out: in the full panel of roughly 83,000, 20% have a hit.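 Negative percent growth values reflect cell death: -40 means 40% of the cells present at the start died, and -100 means all died.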 Unmarked numbers belong to inactive results. Active and inactive are the calls of the source. How the source made its calls: active means growth percent below 10; inactive means the rest.
# Columns and labels:
# Assay in all cases: NCI-60 one-dose screen, 48 h (100 = growth as untreated, 0 = no growth, -100 = all killed)
# Details in all cases: 10 µM unless noted
# [1] = system: SR leukemia
# [2] = system: RPMI-8226 leukemia
# [3] = system: OVCAR-8 ovarian
# [4] = system: OVCAR-5 ovarian
# [5] = system: OVCAR-4 ovarian
# [6] = system: SK-OV-3 ovarian
# [7] = system: IGROV1 ovarian
# [8] = system: OVCAR-3 ovarian
# [9] = system: HS 578T breast
# [10] = system: NCI/ADR-RES ovarian
# [11] = system: T-47D breast
# [12] = system: BT-549 breast
# [13] = system: MDA-MB-435 melanoma
# [14] = system: SW-620 colon
# [15] = system: MCF7 breast
# [16] = system: HCT-116 colon
# [17] = system: HCC-2998 colon
# [18] = system: KM12 colon
SMILES,growth [1],growth [2],growth [3],growth [4],growth [5],growth [6],growth [7],growth [8],growth [9],growth [10],growth [11],growth [12],growth [13],growth [14],growth [15],growth [16],growth [17],growth [18]
CCOC(=O)c1ccc[nH]1,94.8%,90.5%,95.9%,78.9%,95.5%,108%,90.6%,115%,95%,95.2%,93.3%,77.5%,105%,113%,92.6%,94.5%,88.1%,108%
COc1ccccc1S(=O)(=O)Nc1ccc2c3c(cc(CCC(=O)NCCCCNc4cccc5c4C(=O)N(C4CCC(=O)NC4=O)C5=O)cc13)C(=O)N2C (stereo not drawn),13.9%,53.6%,4.39% (active),42%,-19.8% (active),34.6%,-9.53% (active),30%,-17.8% (active),88.2%,3.74% (active),-10.9% (active),23.2%,7.68% (active),6.07% (active),46.2%,10.9%,20.2%
COc1ccc(C2CC(n3ccnc3)c3cc(OC)c(OC)c(OC)c32)cc1O (stereo not drawn),35.4%,94.6%,89.2%,107%,100%,86.3%,82.4%,57.1%,85.4%,93.9%,94.3%,90.4%,5% (active),62.5%,44.8%,81.1%,99.2%,50.6%
COc1cc2c3c(c4c5ccccc5[nH]c4c2c(OC)c1OC)C(=O)N(CCN1CCCCC1)C3=O,21.6%,-12% (active),-35.5% (active),52.4%,15.7%,54.7%,-68.8% (active),-20.7% (active),52.2%,24.6%,59.5%,96.6%,33.7%,-66.4% (active),-56.3% (active),-85.6% (active),22.3%,-20% (active)
CC(C)(C)OC(=O)CN1CCc2c(sc3ncnc(N4CCN(c5ccc(F)cc5)CC4)c23)C1,79.8%,57.7%,73.2%,82.8%,85.5%,102%,89.8%,90.5%,70.4%,79.7%,63.9%,76.1%,93.3%,77.7%,90.6%,87.3%,100%,83%
COc1ccc2cc(C(=O)N3CCC([C@@H](C)C(=O)NCc4ccc5c(c4)OCO5)CC3)[nH]c2c1,62.6% [50 µM],47.1% [50 µM],16.3% [50 µM],73.1% [50 µM],53.3% [50 µM],1.39% [50 µM] (active),41.6% [50 µM],8.71% [50 µM] (active),22.9% [50 µM],38.3% [50 µM],17.3% [50 µM],16% [50 µM],65.9% [50 µM],103% [50 µM],46.8% [50 µM],33.6% [50 µM],83% [50 µM],79.1% [50 µM]
O=C1NC(=O)C(c2coc3cc(Br)ccc23)=C1c1c[nH]c2ccccc12,19.9%,44.2%,51.6%,87.3%,77.5%,55.6%,52.2%,20.1%,43.3%,34%,34.7%,67.9%,-7.93% (active),35.4%,30.4%,27.3%,108%,31.7%
COC(=O)c1c(C)nc(C)c2c1C(=O)C=C(NCc1ccccc1)C2=O,54.1%,88.4%,97.8%,81.7%,64.6%,91.4%,66.7%,44.1%,116%,81.7%,82.2%,90%,103%,106%,76%,76%,96.2%,83%
COc1cccc(CNc2c3ccccc3nc3ccccc23)c1OC,17.5%,17%,39.2%,43%,36.6%,66%,23.2%,65.1%,64.3%,33.2%,47.5%,59.7%,46.3%,25.4%,10.1%,11.8%,38.3%,52.4%
CN(C)C1CN(C(=O)c2cc(-c3ccc4ncnc(N5CCc6cc(F)c(Cl)cc65)c4c3)cnc2N)C1,13.3%,-10.8% (active),16%,28.1%,5.94% (active),23.1%,-33.6% (active),-16.5% (active),-24.1% (active),21.1%,4.73% (active),-12.8% (active),9.39% (active),19.1%,5.85% (active),10.6%,15.3%,18.2%
Cc1ccc(-c2nc(SCC(=O)N3CCN(c4cc5c(cc4F)c(=O)c(C(=O)O)cn5C4CC4)CC3)nc(Cl)c2C#N)cc1,103%,104%,106%,96.4%,108%,89.2%,97.4%,109%,104%,102%,91.1%,103%,106%,103%,94.9%,101%,98.8%,102%
O=C(C[C@]1(O)C(=O)Nc2ccc(Br)cc21)c1ccco1,97.9%,100%,98.2%,106%,104%,95.2%,92.7%,102%,102%,100%,104%,109%,112%,95.5%,94.2%,105%,115%,101%
c1ccc(-c2nc3ccccc3[nH]2)c(OCCCCCOc2ccccc2-c2nc3ccccc3[nH]2)c1,2.06% (active),23.8%,64.3%,92.2%,58.9%,169%,70%,59.7%,89%,63.9%,111%,88.5%,63.5%,18.5%,19.8%,-10.4% (active),92.2%,98.6%
COCCn1cc(-c2nc(-c3cn(CCOC)c4ncccc34)cs2)c2cc(F)ccc21,35.3%,61.3%,62.4%,38.8%,25.4%,76.8%,30.1%,17.6%,70.8%,63.8%,-11.9% (active),51.7%,59.1%,90.7%,7.84% (active),61.8%,42.1%,10.6%
Cc1cc(N2CCN(CC(=O)Nc3ccc4c(ccn4Cc4ccccc4)c3)CC2)nc(N2CCOCC2)n1,107%,67%,68.2%,97.9%,84.4%,81.9%,76.8%,89.3%,82.8%,79.4%,59.6%,81.5%,92.9%,95%,79.8%,72.5%,119%,91.3%
Cc1[nH]c(C(=O)Nc2ccccc2OC2CCN(CCN3CCOCC3)CC2)c(Cl)c1Cl,10.3%,67.4%,101%,96.4%,97.7%,111%,101%,109%,93.8%,97.6%,86.6%,80.5%,105%,99.7%,87.2%,77.1%,107%,103%
